The text below walks through data of PubChem BioAssay AID624101 (Broad Institute, 2012).

About 120 (0.17%) of roughly 70,000 compounds were called active. Cut-off read from the data, not from the text of the source: active = inhibition above about 34%; inconclusive = no clear call, values can overlap the other calls; inactive = below about 11%. This excerpt belongs to a sample that is enriched for actives.

This experiment deals with Isocitrate dehydrogenase [NADP] cytoplasmic (Homo sapiens) (UniProt O75874). Put plainly: PubChem AID 624101.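 Note: 0% = DMSO and 100% = no enzyme.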 The settings on record: IDH1 R132H reductase, diaphorase/resazurin fluorescence, 60 min; at 10 µM; active compounds read high. On the technique in general: Resazurin is reduced to fluorescent resorufin, in cell work by metabolically active cells.
Sequence of Isocitrate dehydrogenase [NADP] cytoplasmic (Homo sapiens) (O75874 whole entry R132H): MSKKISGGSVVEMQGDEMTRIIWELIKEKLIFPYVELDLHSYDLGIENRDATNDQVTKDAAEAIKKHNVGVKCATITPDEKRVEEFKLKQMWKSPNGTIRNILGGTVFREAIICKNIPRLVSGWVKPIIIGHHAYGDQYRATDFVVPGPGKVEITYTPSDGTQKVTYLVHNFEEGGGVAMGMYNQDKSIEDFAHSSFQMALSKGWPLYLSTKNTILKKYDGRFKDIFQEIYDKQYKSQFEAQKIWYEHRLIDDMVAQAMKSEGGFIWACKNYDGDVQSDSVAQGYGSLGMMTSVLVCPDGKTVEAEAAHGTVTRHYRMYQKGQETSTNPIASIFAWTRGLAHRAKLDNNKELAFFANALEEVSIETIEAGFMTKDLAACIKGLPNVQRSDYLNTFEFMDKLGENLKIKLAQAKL
Consider `CN(C)C(=O)C[C@@H]1CC[C@@H](NS(=O)(=O)c2ccccc2)[C@H](CO)O1`, for which the inhibition (as a rule, the change of the read-out against control, counted positive when it falls) was -0.243% (inactive).
`CO[C@H]1CN(C)C(=O)c2ccc(NC(=O)c3cc(C)on3)cc2OC[C@H](C)N(C)C[C@H]1C`: the inhibition is 0.444% (inactive).
Consider `C[C@@H]1CN([C@H](C)CO)S(=O)(=O)c2ccc(-c3ccncc3)cc2O[C@@H]1CN(C)C(=O)CN(C)C`, for which the inhibition was 0.556% (inactive).
Take `C[C@@H]1CCCCO[C@@H](CN(C)C(=O)Nc2ccc(C(F)(F)F)cc2)[C@H](C)CN([C@H](C)CO)C(=O)c2cc(NC(=O)C3CCCCC3)ccc2O1`: the inhibition is 1.02% (inactive).
`CCCN(C)C[C@@H]1Oc2cc(C#CCc3ccccc3)ccc2S(=O)(=O)N([C@H](C)CO)C[C@@H]1C`: the inhibition is 35.5% (active).
Under `C[C@@H]1CN([C@H](C)CO)S(=O)(=O)c2ccc(C#CCC3CCCC3)cc2O[C@H]1CN(C)Cc1ccc(C(=O)O)cc1` stands 45.9% (active).
Under `O=C(NCCCn1ccnc1)c1cnn2c(C(F)(F)F)cc(-c3ccccc3)nc12` stands 42.5% (active); under `CC(=O)N(C)C[C@@H]1Oc2cc(-c3cncnc3)ccc2S(=O)(=O)N([C@@H](C)CO)C[C@H]1C`, 1.05% (inactive); under `CO[C@@H]1CN(C)C(=O)c2cc(NS(=O)(=O)CC(F)(F)F)ccc2OC[C@@H](C)N(Cc2ccccn2)C[C@H]1C`, 0.0375% (inactive).
Take `O=C(N[C@H]1CC[C@@H](CCNS(=O)(=O)c2ccccc2)O[C@H]1CO)c1cccnc1`: the inhibition was -0.222% (inactive).
`COc1ccccc1CNC(=O)C[C@@H]1C[C@H]2c3cc(NC(=O)CN(C)C)ccc3O[C@H]2[C@@H](CO)O1`: the inhibition was -0.208% (inactive).
With `CCCc1cn(CC[C@@H]2CC[C@H](NS(=O)(=O)c3ccccc3Cl)[C@H](CO)O2)nn1`, the inhibition was -0.0115% (inactive).
Consider `CO[C@@H]1CN(C)C(=O)c2ccc(NS(=O)(=O)c3cccc(C)c3)cc2OC[C@@H](C)NC[C@H]1C`, for which the inhibition was -0.0525% (inactive).
For the compound `O=C(C[C@H]1C[C@H]2c3cc(NS(=O)(=O)c4ccc(F)cc4)ccc3O[C@H]2[C@H](CO)O1)NCc1cc(F)ccc1F`, the inhibition is -0.236% (inactive).
For `C[C@@H](NC(=O)C[C@@H]1C=C[C@@H](NC(=O)CN2CCOCC2)[C@H](CO)O1)c1ccccc1`, the inhibition was 0.081% (inactive).
Turning to `Cc1ccc(S(=O)(=O)N[C@H]2CC[C@H](CC(=O)NCc3ccccc3F)O[C@@H]2CO)cc1`, the inhibition was -0.113% (inactive).
For the compound `CO[C@H]1CN(C)C(=O)c2ccc(NC(=O)Nc3ccc4c(c3)OCO4)cc2OC[C@H](C)NC[C@H]1C`, the inhibition was -0.152% (inactive).
Turning to `CCCC(=O)Nc1ccc2c(c1)OC[C@H](C)N(S(=O)(=O)c1cn(C)cn1)C[C@@H](C)[C@H](OC)CN(C)C2=O`, the inhibition was -0.504% (inactive).
Turning to `C[C@@H]1CN([C@H](C)CO)C(=O)c2cc(Br)cnc2O[C@@H]1CN(C)C(=O)Nc1ccc(F)cc1`, the inhibition was 0.064% (inactive).
Take `CO[C@@H]1CN(C)C(=O)c2cc(NC(=O)c3ccc(F)cc3)ccc2OC[C@H](C)N(C(=O)CN(C)C)C[C@H]1C`: the inhibition was -0.235% (inactive).
As for `CO[C@@H]1CN(C)C(=O)c2cc(NS(=O)(=O)c3ccccc3C)ccc2OC[C@@H](C)N(S(C)(=O)=O)C[C@@H]1C`, the inhibition is -0.22% (inactive).
Under `CCC(=O)Nc1ccc2c(c1)C(=O)N(C)C[C@H](OC)[C@H](C)CN(Cc1ccccc1F)[C@H](C)CO2` stands 0.217% (inactive).
For the compound `COc1cccc(S(=O)(=O)Nc2ccc3c(c2)C(=O)N(C)C[C@@H](OC)[C@H](C)CN(C(=O)Cc2cccnc2)[C@H](C)CO3)c1`, the inhibition was 0.018% (inactive).
In the case of `COCC(=O)Nc1ccc2c(c1)OC[C@@H](C)N(C(=O)c1ccncc1)C[C@@H](C)[C@@H](OC)CN(C)C2=O`, the inhibition was -0.0035% (inactive).
Under `O=C(NCC[C@@H]1CC[C@H](NC(=O)C2CC2)[C@@H](CO)O1)c1cc(Cl)cc(Cl)c1` stands 0.406% (inactive); under `CCS(=O)(=O)N[C@@H]1CC[C@@H](CC(=O)NCC2CC2)O[C@H]1CO`, -0.0912% (inactive); under `COc1ccc(C(=O)Nc2ccc3c(c2)C(=O)N(C)C[C@@H](OC)[C@H](C)CN(C(C)=O)[C@@H](C)CO3)cc1`, 0.119% (inactive).
Take `CNC[C@H]1Oc2cc(C#Cc3ccccc3)ccc2S(=O)(=O)N([C@@H](C)CO)C[C@@H]1C`: the inhibition was 4.92% (inactive).
With `C/C=C/c1ccc2c(c1)O[C@@H](CN(C)C(=O)Cc1ccccc1)[C@H](C)CN([C@@H](C)CO)S2(=O)=O`, the inhibition is 0.0005% (inactive).
`CS(=O)(=O)Nc1ccc2c(c1)[C@H]1C[C@H](CC(=O)NCc3ccc(Cl)cc3)O[C@@H](CO)[C@H]1O2`: the inhibition was -0.335% (inactive).
For the compound `O=C(N[C@H]1C=C[C@@H](CC(=O)N2CCCCC2)O[C@@H]1CO)c1ccc2c(c1)OCO2`, the inhibition was -0.0205% (inactive).
For the compound `CN(C)CC(=O)Nc1ccc2c(c1)[C@H]1C[C@H](CC(=O)NCc3ccccc3)O[C@@H](CO)[C@H]1O2`, the inhibition is -0.369% (inactive).
Take `CCC(=O)N(C)C[C@@H]1Oc2cc(C#CC(C)(C)O)ccc2S(=O)(=O)N([C@@H](C)CO)C[C@@H]1C`: the inhibition is -1.91% (inactive).
For `COc1ccccc1-c1cn(CC[C@H]2CC[C@H](NC(=O)Cc3ccccn3)[C@H](CO)O2)nn1`, the inhibition is 0.087% (inactive).
The same measure for `C[C@@H]1CN([C@H](C)CO)S(=O)(=O)c2ccc(C3=CCCC3)cc2O[C@H]1CN(C)C(=O)c1ccccc1`: 1.4% (inactive); for `CCC(=O)Nc1ccc2c(c1)C(=O)N(C)C[C@H](OC)[C@H](C)CN(C(=O)C1CCC1)[C@@H](C)CO2`: 0.203% (inactive).
With `CC(C)NC(=O)N[C@H]1CC[C@H](CC(=O)NC2Cc3ccccc3C2)O[C@H]1CO`, the inhibition is 0.112% (inactive).
Regarding `O=C(C[C@H]1C[C@@H]2c3cc(NC(=O)CC4CC4)ccc3O[C@@H]2[C@H](CO)O1)NCc1cccnc1`, the inhibition is -0.193% (inactive).
As to `O=C(Nc1ccc(C(F)(F)F)cc1)N[C@@H]1CC[C@H](CCNC(=O)c2ccccc2F)O[C@H]1CO`, the inhibition is 0.069% (inactive).
Under `C[C@@H]1CN([C@@H](C)CO)S(=O)(=O)c2ccc(C#Cc3ccccc3)cc2O[C@@H]1CN(C)C(=O)C1CC1` stands -0.265% (inactive).
